Among the data in PubChem BioAssay (NCI) are growth values, retold here.

This is part of a sample that, as a whole, favours compounds with a hit. Of some 83,000 tested, about 20% had one in any assay.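 48-hour exposure, single concentration, 96-well plates; percent growth endpoint where 0 means no net growth. Active: below 10.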 A number with no mark means an inactive call.

The assay concerns MDA-MB-468 breast. Nature of the assay: NCI-60 one-dose screen, 48 h (100 = growth as untreated, 0 = no growth, -100 = all killed). Conditions: 10 µM unless noted.
For the compound `COc1ccc(-c2cnc3c(-c4cccc5cnccc45)cnn3c2)cc1`, the growth was 47.9%. In the case of `NC(=O)c1ccc(NC(=O)c2oc3ccccc3c2-c2cnn(-c3ccccc3)c2)cc1` it was 24.2% [50 µM]; in that of `CC[C@H](C)C(=O)O[C@H]1CCC=C2C=C[C@H](C)C(CCC3C[C@@H](O)CC(=O)O3)[C@H]21` (stereo partly drawn), 75.4%.
